Experimental data as given in PubChem BioAssay.
Unmarked numbers belong to inactive results. How the calls were made is not given here.

molecular target: Pantothenate synthetase (Mycobacterium tuberculosis (strain ATCC 25618 / H37Rv)) (UniProt P9WIL5); assay: Recombinant Mtb pantothenate synthetase (PanC) inhibitors, coupled enzyme, confirmatory (AID 375); conditions: coupled enzyme assay; at 10 µM, active compounds read high;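 further: 0% = full reaction with vehicle and 100% = no enzyme background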
Sequence (P9WIL5 whole entry, looked up): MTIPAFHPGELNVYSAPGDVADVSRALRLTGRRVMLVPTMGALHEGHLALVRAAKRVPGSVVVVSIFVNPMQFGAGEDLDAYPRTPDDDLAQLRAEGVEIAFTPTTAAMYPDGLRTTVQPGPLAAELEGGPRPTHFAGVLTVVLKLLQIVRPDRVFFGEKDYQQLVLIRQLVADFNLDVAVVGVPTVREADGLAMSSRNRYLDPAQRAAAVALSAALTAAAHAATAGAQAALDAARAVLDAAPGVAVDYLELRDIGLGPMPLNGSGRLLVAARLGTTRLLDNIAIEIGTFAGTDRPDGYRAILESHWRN

| Structure (SMILES) | inhibition |
| --- | --- |
| Cc1cccc(CS(=O)(=O)Cc2ccc(C(=O)NCC3CCCO3)o2)c1 (stereo not given) | 0% |
| CCCCCCNS(=O)(=O)c1ccc(Cl)s1 | 2% |
| OC(CN1CCN(c2ccccn2)CC1)Cn1c2ccccc2c2ccccc21 (stereo not given) | 0% |
| CCOC(=O)C1=C(CSc2nc(C)cc(C)c2C#N)OC(N)=C(C#N)C1c1cccs1 (stereo not given) | 2% |
| Cc1ccc(-n2nnnc2SCC(=O)c2cc(C)n(CC3CCCO3)c2C)cc1 (stereo not given) | 0% |
| CCN(CC)S(=O)(=O)N1CCC(C(=O)NC2CCCc3ccccc32)CC1 (stereo not given) | 0% |
| CC(=N\O)/C(CN(C)C)=N/O | 0% |
| CCOC(=O)c1ccc(NC(=O)Cn2cc3c(n2)CCC(C)C3)cc1 (stereo not given) | 8% |
| COc1ccc(N2CCN(C(=O)CSc3ccccc3N)CC2)cc1 | 0% |
| O=C(c1nn2cccnc2c1Cl)N1CCN(c2ccccc2)CC1 | 6% |
| CCCS(=O)(=O)NCCc1cc2cc(C)c(C)cc2[nH]c1=O | 0% |
| O=C(Nc1cc(C(F)(F)F)ccc1Cl)C1CCN(c2nnc(-n3cccc3)s2)CC1 | 3% |
| N#Cc1c(NC(NC(=O)c2ccco2)C(=O)c2ccccc2)sc2c1CCCC2 (stereo not given) | 2% |
| CN(C)C(CN1C(=O)C2CC=CCC2C1=O)c1cn(C)c2ccccc12 (stereo not given) | 0% |
| COc1ccc(NC(=O)CN(c2cc(C)cc(C)c2)S(=O)(=O)c2c(C)noc2C)cc1OC | 0% |
| COc1ccc2nc(NC(=O)CSc3nnc(-c4ccoc4C)n3C)sc2c1 | 2% |
| Cc1cc(NC(=O)CSc2nc3c(c(=O)n2Cc2ccccc2)SC(C)C3)no1 (stereo not given) | 0% |
| O=C(NCc1ccccc1)c1ccc(OC2CSC2)cc1 | 1% |
| CCC(Sc1nc2sc(C(=O)OC)c(C)c2c(=O)n1N)C(=O)NCC1CCCO1 (stereo not given) | 4% |
| Cc1cccc(-n2ncc3c(NCCCO)ncnc32)c1 | 2% |

| Structure (SMILES) | inhibition |
| --- | --- |
| COC(=O)CN(c1ccc(F)cc1)S(=O)(=O)c1ccccc1 | 0% |
| COc1cc2c(cc1OC)CN(CC(=O)Nc1cccc(C)c1)CC2 | 11% |
| O=C(CCN1C(=O)C2C3C=CC(C3)C2C1=O)NCCc1ccccc1Cl (stereo not given) | 0% |
| O=S(=O)(c1cccs1)N1CCN(Cc2nc3ccccc3s2)CC1 | 0% |
| COc1ccc(C(c2sc3nc(C)nn3c2O)N2CCCCC2)cc1 (stereo not given) | 0% |
| CCOc1ccc(Cn2nnc(C(=O)NCc3ccc(OC)cc3)c2N)cc1 | 2% |
| Cc1ccc2[nH]c(=O)c(C(c3nnnn3CCc3ccccc3)N3CCOCC3)cc2c1 (stereo not given) | 6% |
| COc1ccc(NC(=O)CN2CCCCC2)cc1 | 0% |
| Cc1ccc(-c2cc(C(=O)Nc3cc(C)ccc3C)[nH]n2)c(O)c1 | 0% |
| c1nc(NCC2CCCO2)c2[nH]cnc2n1 (stereo not given) | 0% |
| CC(C)(C)c1ccc(C(O)CCCN2CCC(C(O)(c3ccccc3)c3ccccc3)CC2)cc1 (stereo not given) | 0% |
| O=C(NCC(=O)N(c1cnc2ccccc2c1)C(C(=O)NC1CCCC1)c1ccncc1)c1ccco1 (stereo not given) | 0% |
| CCOC(=O)CCCn1nc(C)n2c(cc3sccc32)c1=O | 5% |
| Cc1nnc(SCc2nnc(-c3ccccc3Br)o2)n1-c1ccccc1 | 0% |
| C=CCn1c(SCC(=O)NC2CCCCC2)nnc1-c1sc(N)nc1C | 7% |
| COc1ccc(S(=O)(=O)n2ccnc2)c2cccnc12 | 4% |
| O=C(NCC(c1cccnc1)N1CCN(c2ccccc2)CC1)c1ccc2c(c1)OCO2 (stereo not given) | 0% |
| O=C(Nc1cccc(-c2nnc(-c3ccccc3)o2)c1)C1CCCCC1 | 0% |
| CCN1C(=O)/C(=C2\C=Cc3ccccc3N2CC)OC1=S | 11% |
| C(=C\c1ccccc1)/CN1CCN(C(c2ccccc2)c2ccccc2)CC1 | 0% |
